Results filed as inconclusive are left out. Calls of active or inactive are those of the source. Calls come from the whole dose curve; as a rule, active = well fitted curve in the direction sought with a large enough effect; inconclusive = small, poorly fitted or top-dose-only effect, or another doubt; inactive = no such curve, though single readings can be large; an effect the other way counts as inactive or inconclusive.
Legend:
CRL-7250 = normal cell line; test: Cytotoxic Profiling of Annotated Libraries Using Quantitative High-Throughput Screening (AID 1296008); settings: Five cell lines viability, CellTiter-Glo ATP luminescence, 48-72 h; max response: stronger effect = lower value; note: nearly all actives have a fitted effect of over 60% in size; for max response: % is set by controls: 0 for no effect and ±100 for the full control effect
Method in brief: (§1)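 Cytotoxicity was measured as CellTiter-Glo ATP luminescence, read after 10 min at room temperature. Compound treatment of the cells lasted 48 or 72 hr at 37 degrees Celsius in a qHTS format.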

HEK293 = test: as above; settings: Five cell lines viability, CellTiter-Glo ATP luminescence, 48-72 h; max response: stronger effect = lower value
Method in brief: as §1

HaCat [1] = test: as above; settings: Five cell lines viability, CellTiter-Glo ATP luminescence, 48-72 h; max response: stronger effect = lower value
Method in brief: as §1

KB-3-1 = test: as above; settings: Five cell lines viability, CellTiter-Glo ATP luminescence, 48-72 h; max response: stronger effect = lower value
Method in brief: as §1

NIH3T3 [2] = test: as above; settings: Five cell lines viability, CellTiter-Glo ATP luminescence, 48-72 h; max response: stronger effect = lower value
Method in brief: as §1

HACAT [3] = test: qHTS assay to identify novel small-molecules to repurpose for Merkel cell carcinoma treatment (AID 1296009); settings: MCC and control cell lines, CellTiter-Glo viability, 72 h; at 44.8 µM (top of the series) unless noted; note: nearly all actives have a fitted effect of over 60% in size
Method in brief: (§2)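 72 hr, 37 degree celsius; NPC 8-pt / MIPE 11-pt dose response; compound pinned in DMSO; CellTiter-Glo, 10 min RT, luminescence; normalized to no-cell and DMSO controls.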

NIH3T3 [4] = test: as above; settings: MCC and control cell lines, CellTiter-Glo viability, 72 h; at 44.8 µM (top of the series) unless noted
Method in brief: as §2

C33A = test: Primary qHTS to identify gynecologic anti-cancer compounds using libraries of approved drugs and bioactive compounds (AID 1345084); settings: Gynecologic cancer cell panel viability, ATPlite luminescence, 48 h; series mostly up to 57.5 µM; note: % is set by controls: 0 for no effect and ±100 for the full control effect; nearly all actives have a fitted effect of over 55% in size
Method in brief: (§3)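 Cells, 1,000 per well, were allowed to settle for 16 h at 37 C before compound addition. Five concentrations were tested for 48 h, and viability was read by ATPlite luminescence after 15 min at room temperature.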

CAOV3 = test: as above; settings: Gynecologic cancer cell panel viability, ATPlite luminescence, 48 h; series mostly up to 57.5 µM
Method in brief: as §3

CASKI = test: as above; settings: Gynecologic cancer cell panel viability, ATPlite luminescence, 48 h; series mostly up to 57.5 µM
Method in brief: as §3

Es-2 = test: as above; settings: Gynecologic cancer cell panel viability, ATPlite luminescence, 48 h; series mostly up to 57.5 µM
Method in brief: as §3

HeLa = test: as above; settings: Gynecologic cancer cell panel viability, ATPlite luminescence, 48 h; series mostly up to 57.5 µM
Method in brief: as §3

Hek293T = test: as above; settings: Gynecologic cancer cell panel viability, ATPlite luminescence, 48 h, control line for the selectivity index; series mostly up to 57.5 µM
Method in brief: as §3

JEG-3 = test: as above; settings: Gynecologic cancer cell panel viability, ATPlite luminescence, 48 h; series mostly up to 57.5 µM
Method in brief: as §3

OV90 = test: as above; settings: Gynecologic cancer cell panel viability, ATPlite luminescence, 48 h; series mostly up to 57.5 µM
Method in brief: as §3

PA-1 = test: as above; settings: Gynecologic cancer cell panel viability, ATPlite luminescence, 48 h; series mostly up to 57.5 µM
Method in brief: as §3

COc1c(O)cc2c(c1O)C(=O)O[C@H](C)[C@H]2O
inactive: outcome (CRL-7250) | max response (HEK293) -6.03% | outcome (HaCat [1]) | max response (KB-3-1) 4.43% | outcome (NIH3T3 [2]) | outcome (HACAT [3]) | outcome (NIH3T3 [4]) | Potency (C33A) | Potency (CAOV3) | outcome (CASKI) | Potency (Es-2) | Potency (HeLa) | Potency (Hek293T) | Potency (JEG-3) | Potency (OV90) | Potency (PA-1)

COC(=O)C1(C)CCCC2(C)c3ccc(C(C)C)cc3C(O)C(O)C12 (stereo not given)
inactive: max response (CRL-7250) -3.44% | max response (HEK293) -25.7% | outcome (HaCat [1]) | outcome (KB-3-1) | outcome (NIH3T3 [2]) | outcome (HACAT [3]) | outcome (NIH3T3 [4]) | Potency (C33A) | Potency (CAOV3) | outcome (CASKI) | Potency (Es-2) | Potency (HeLa) | Potency (Hek293T) | Potency (JEG-3) | Potency (OV90) | Potency (PA-1)

O=C(NC1CCN(CC(F)(F)F)CC1)c1ccc(-c2cccc(F)c2)nc1
inactive: outcome (CRL-7250) | max response (HEK293) -11% | outcome (HaCat [1]) | max response (KB-3-1) -3.14% | outcome (NIH3T3 [2]) | outcome (HACAT [3]) | outcome (NIH3T3 [4]) | Potency (C33A) | Potency (CAOV3) | outcome (CASKI) | Potency (Es-2) | Potency (HeLa) | Potency (Hek293T) | Potency (JEG-3) | Potency (OV90) | Potency (PA-1)

CC1(C)CC[C@]2(C(=O)O[C@@H]3O[C@H](CO)[C@@H](O)[C@H](O)[C@H]3O)CC[C@]3(C)C(=CCC4[C@@]5(C)C[C@H](O)[C@H](O[C@@H]6OC[C@@H](O)[C@H](O)[C@H]6O)[C@@](C)(CO)C5CC[C@]43C)C2C1 (stereo not given in full)
inactive: max response (CRL-7250) -3.53% | max response (HEK293) -6.93% | outcome (HaCat [1]) | max response (KB-3-1) 9.53% | outcome (NIH3T3 [2]) | outcome (HACAT [3]) inactive [at 9.27 µM] | outcome (NIH3T3 [4]) inactive [at 9.27 µM] | activity change, negative = cytotoxicity (C33A) 6.67% [at 11.6 µM] | activity change, negative = cytotoxicity (CAOV3) 10.5% [at 11.6 µM] | activity change, negative = cytotoxicity (CASKI) 2.82% [at 11.6 µM] | activity change, negative = cytotoxicity (Es-2) 1.33% [at 11.6 µM] | activity change, negative = cytotoxicity (HeLa) 24.4% [at 11.6 µM] | activity change, negative = cytotoxicity (Hek293T) 12.6% [at 11.6 µM] | activity change, negative = cytotoxicity (JEG-3) 17% [at 11.6 µM] | activity change, negative = cytotoxicity (OV90) 6.42% [at 11.6 µM] | activity change, negative = cytotoxicity (PA-1) 8.05% [at 11.6 µM]

CC(C)C1NC(=O)C(CC2(O)c3ccccc3N3C(=O)C(Cc4ccccc4)NC32)NC1=O (stereo not given)
inactive: outcome (CRL-7250) | max response (HEK293) -4.45% | outcome (HaCat [1]) | outcome (KB-3-1) | outcome (NIH3T3 [2]) | outcome (HACAT [3]) inactive [at 17.4 µM] | outcome (NIH3T3 [4]) inactive [at 17.4 µM] | Potency (C33A) | Potency (CAOV3) | outcome (CASKI) | Potency (Es-2) | Potency (HeLa) | Potency (Hek293T) | Potency (JEG-3) | Potency (OV90) | Potency (PA-1)

CCC(C)C(=O)OC[C@H]1O[C@H](O[C@H]2O[C@H](CO)[C@@H](O)[C@H](O)[C@H]2O)[C@H](O)[C@@H](O)[C@@H]1O (stereo not given in full)
inactive: outcome (CRL-7250) | max response (HEK293) 0.11% | outcome (HaCat [1]) | max response (KB-3-1) 6.74% | outcome (NIH3T3 [2]) | outcome (HACAT [3]) inactive [at 17.4 µM] | outcome (NIH3T3 [4]) inactive [at 17.4 µM] | Potency (C33A) | Potency (CAOV3) | outcome (CASKI) | Potency (Es-2) | Potency (HeLa) | Potency (Hek293T) | Potency (JEG-3) | Potency (OV90) | Potency (PA-1)

COc1cc2c(cc1O)CC(O)(CO)C(CO)C2c1ccc(OC2OC(CO)C(O)C(O)C2O)c(OC)c1 (stereo not given)
inactive: outcome (CRL-7250) | max response (HEK293) -0.898% | outcome (HaCat [1]) | outcome (KB-3-1) | outcome (NIH3T3 [2]) | outcome (HACAT [3]) inactive [at 17.4 µM] | outcome (NIH3T3 [4]) inactive [at 17.4 µM] | Potency (C33A) | Potency (CAOV3) | outcome (CASKI) | Potency (Es-2) | Potency (HeLa) | Potency (Hek293T) | Potency (JEG-3) | Potency (OV90) | Potency (PA-1)

CC(=O)OC1C(O)C(C)(O)C(/C=C/C(=O)O)C2(C)CCCC(C)(C)C12 (stereo not given)
inactive: max response (CRL-7250) 4.11% | max response (HEK293) 0.298% | outcome (HaCat [1]) | max response (KB-3-1) 6.25% | outcome (NIH3T3 [2]) | outcome (HACAT [3]) | outcome (NIH3T3 [4]) | Potency (C33A) | Potency (CAOV3) | outcome (CASKI) | Potency (Es-2) | Potency (HeLa) | Potency (Hek293T) | Potency (JEG-3) | Potency (OV90) | Potency (PA-1)

C/C=C/C=C/C(=O)OC1CC/C=C/C(O)C(O)C(CCC)OC1=O (stereo not given)
inactive: max response (CRL-7250) -18.3% | max response (HEK293) 4.94% | outcome (HaCat [1]) | max response (KB-3-1) 4.6% | outcome (NIH3T3 [2]) | outcome (HACAT [3]) | outcome (NIH3T3 [4]) | Potency (C33A) | Potency (CAOV3) | outcome (CASKI) | Potency (Es-2) | Potency (HeLa) | Potency (Hek293T) | Potency (JEG-3) | Potency (OV90) | Potency (PA-1)

COc1cc(C)c(C(=O)OC2C(C)OC(OC3CCC(C)C4C3C=C(C)C3/C(C)=C\CC/C(C)=C/C5(C)C=C(C(=O)O)C(C)CC56OC(=O)/C(=C(\O)C34C)C6=O)C(O)C2O)c(OC)c1 (stereo not given)
inactive: outcome (CRL-7250) | max response (HEK293) -1.11% | outcome (HaCat [1]) | max response (KB-3-1) -3.91% | outcome (NIH3T3 [2]) | outcome (HACAT [3]) inactive [at 9.27 µM] | outcome (NIH3T3 [4]) inactive [at 9.27 µM] | activity change, negative = cytotoxicity (C33A) 17.6% [at 11.6 µM] | activity change, negative = cytotoxicity (CAOV3) 11.9% [at 11.6 µM] | activity change, negative = cytotoxicity (CASKI) 0.731% [at 11.6 µM] | activity change, negative = cytotoxicity (Es-2) 6.73% [at 11.6 µM] | activity change, negative = cytotoxicity (HeLa) -3.64% [at 11.6 µM] | activity change, negative = cytotoxicity (Hek293T) 6.05% [at 11.6 µM] | activity change, negative = cytotoxicity (JEG-3) -0.361% [at 11.6 µM] | activity change, negative = cytotoxicity (OV90) 2.6% [at 11.6 µM] | activity change, negative = cytotoxicity (PA-1) -4.04% [at 11.6 µM]
